According to PubChem BioAssay (EPA / NIEHS):
Calls of active or inactive are those of the source. The calls were made as follows: active = hit-call score of the fitted dose curve at least 0.9, where 1 is the maximum; inactive = score below 0.9.

Key:
[1] = biological target: Transcription factor E2F1 (Homo sapiens) (UniProt Q01094); experiment: ATG_E2F_CIS: Attagene CIS-FACTORIAL HepG2 Assay for human E2F Transcription Factor 1 (AID 2282935); conditions: HepG2 Attagene cis-reporter, E2F reporter RNA transcripts; actives raise or lower the signal
In short: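 Cis-element reporter mRNA induction in transiently transfected HepG2, 24 h exposure. Activity fitted in both directions relative to DMSO negative control.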

[2] = ATG_E_Box_CIS: Attagene CIS-FACTORIAL HepG2 Assay for human Enhancer Box (E-box) (AID 2282936); conditions: HepG2 E-box cis-reporter transcription, actives raise or lower the signal
In short: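 Cells: HepG2 (human liver), transient MRTU transfection. Exposure 24 h. RNA → oligo(dT) RT → PCR → 6-FAM label → HpaI → CE. Activity fitted both directions relative to DMSO.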

[3] = ATG_EGR_CIS: Attagene CIS-FACTORIAL HepG2 Assay for human Early Growth Response 1 (EGR1) (AID 2282938); conditions: HepG2 Attagene CIS-FACTORIAL EGR reporter mRNA; actives raise or lower the signal
In short: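 Activity is taken as induction or loss of reporter mRNA versus DMSO, fitted bidirectionally. Transcripts from cis-regulated reporter units in transiently transfected HepG2 were measured after 24 h by RT-PCR with capillary electrophoresis.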

[4] = ATG_ERE_CIS: Attagene CIS-FACTORIAL HepG2 Assay for Estrogen Response Element (ERE) (AID 2282940); conditions: HepG2 ERE cis-reporter, Attagene RNA transcript; actives raise or lower the signal
In short: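 Cells used were human hepatoma HepG2, transfected with multiple reporter transcription units under cis-regulatory promoters. Reporter mRNA, read 24 h post-dosing via fluorescent RT-PCR products on capillary electrophoresis, was fitted bidirectionally relative to DMSO.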

[5] = ATG_Ets_CIS: Attagene CIS-FACTORIAL HepG2 Assay for human Erythroblast Transformation Specific (ETS) (AID 2282941); conditions: HepG2 ETS cis-reporter transcription, actives raise or lower the signal
In short: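 Steps: transfect HepG2 with multiple reporter units; treat compound 24 h; isolate RNA, DNase-treat, reverse-transcribe; PCR-amplify, label with 6-FAM, digest with HpaI; separate by capillary electrophoresis. Activity fitted both directions versus DMSO.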

[6] = biological target: Hepatocyte nuclear factor 3-beta (Homo sapiens) (UniProt Q9Y261); experiment: ATG_FoxA2_CIS: Attagene CIS-FACTORIAL HepG2 Assay for human Forkhead box A2 (FOXA2) (AID 2282942); conditions: HepG2 cis-reporter transcription factor activity, 24 h; actives raise or lower the signal
In short: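 Reporter transcript induction is measured by fluorescence after capillary electrophoresis of RT-PCR products from HepG2 cells exposed 24 h. Cis-regulated reporter units report endogenous factor activity; curves fitted both directions against DMSO.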

[7] = ATG_FoxO_CIS: Attagene CIS-FACTORIAL HepG2 Assay for human Forkhead box O (FoxO) (AID 2282943); conditions: HepG2 Attagene cis-reporter, FoxO element, mRNA; actives raise or lower the signal
In short: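 Human hepatoma HepG2 cells carry transiently introduced reporter transcription units controlled by cis promoter elements. Chemical treatment lasted 24 h, and mRNA signal was compared with DMSO.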

[8] = ATG_GATA_CIS: Attagene CIS-FACTORIAL HepG2 Assay for human GATA Binding Protein (AID 2282944); conditions: HepG2 GATA cis-element reporter, Attagene multiplex mRNA; actives raise or lower the signal
In short: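 Endogenous transcription factor activity was captured through cis-promoter-driven reporters in transfected HepG2 cells. After 24 h exposure, reporter transcripts were quantified by RT-PCR with fluorescent capillary electrophoresis, and responses fitted both directions against DMSO.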

[9] = ATG_GLI_CIS: Attagene CIS-FACTORIAL HepG2 Assay for human Zinc Finger Protein GLI1 (AID 2282945); conditions: HepG2, Attagene cis-factorial reporter mRNA, GLI element; actives raise or lower the signal
In short: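 Bidirectional curve fits relative to DMSO, using reporter mRNA levels from RT-PCR plus capillary electrophoresis. Cells were HepG2 transiently carrying cis-regulated reporter constructs, harvested 24 h after dosing.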

[10] = biological target: Bile acid receptor (Homo sapiens) (UniProt Q96RI1); experiment: ATG_IR1_CIS: Attagene CIS-FACTORIAL HepG2 Assay for human Nuclear Receptor Subfamily 1 Group H Member 4 (NR1H4), IR1 submotif (AID 2282946); conditions: IR1 reporter transcription, actives raise or lower the signal
In short: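 Cells (human HepG2) carry transiently transfected cis-promoter reporter transcription units. Compounds are incubated 24 h, total RNA is reverse-transcribed and amplified, and labelled fragments are resolved by capillary electrophoresis. Curves use DMSO as baseline.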

[11] = ATG_GRE_CIS: Attagene CIS-FACTORIAL HepG2 Assay for human Glucocorticoid Response Elements (GRE) (AID 2282947); conditions: HepG2 GRE cis-reporter, Attagene multiplex mRNA; actives raise or lower the signal
In short: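 Transient MRTU transfection of human HepG2 liver cells; cis-regulated reporters report endogenous factors. 24 h dosing → RNA isolation → RT-PCR → 6-FAM primer extension → HpaI cut → CE fragment analysis. Bidirectional fit, DMSO negative control.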

[12] = ATG_ISRE_CIS: Attagene CIS-FACTORIAL HepG2 Assay for human Interferon Regulatory Factor 1 (IRF1) binding to an Interferon-Stimulated Response Element (ISRE) (AID 2282948); conditions: HepG2 ISRE cis-reporter (Attagene), mRNA transcription readout; actives raise or lower the signal
In short: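 Transfected HepG2 (multiple reporter transcription units, cis elements) dosed 24 h. RNA → oligo(dT) RT → PCR → 6-FAM primer extension → HpaI → CE. DMSO = negative control/baseline.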

[13] = ATG_M_32_CIS: Attagene CIS-FACTORIAL HepG2 Assay for M32 Transcription Factor (Internal Marker) (AID 2282949); conditions: HepG2 Attagene cis-factorial M32 reporter, mRNA; actives raise or lower the signal;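 also: background control marker of the multiplexed CIS panel rather than a real target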
In short: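 Fluorescent capillary electrophoresis peaks of HpaI-digested, FAM-labelled RT-PCR reporter products give the signal. Source: transiently transfected human liver HepG2 cells, 24 h after chemical dosing; bidirectional fitting against DMSO.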

[14] = ATG_M_06_CIS: Attagene CIS-FACTORIAL HepG2 Assay for M06 Transcription Factor (Internal Marker) (AID 2282950); conditions: HepG2 Attagene CIS-FACTORIAL M06 internal marker reporter; actives raise or lower the signal
In short: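 Steps: transfect HepG2 with multiplexed cis-element reporter constructs; dose chemical 24 h; extract RNA with DNase treatment; reverse-transcribe, PCR-amplify, 6-FAM label, HpaI digest; separate fragments by capillary electrophoresis. Activity fitted both directions versus DMSO.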

[15] = biological target: Hypoxia-inducible factor 1-alpha (Homo sapiens) (UniProt Q16665); experiment: ATG_HIF1a_CIS: Attagene CIS-FACTORIAL HepG2 Assay for human Hypoxia Inducible Factor 1 (HIF1A) (AID 2282951); conditions: HepG2 Attagene cis-factorial HIF1a reporter transcription; actives raise or lower the signal
In short: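 Fluorescence intensity of capillary-separated, 6-FAM-labelled reporter amplicons gives mRNA induction in HepG2 cells carrying transfected cis-promoter reporter units; cells exposed 24 h, responses fitted up or down from DMSO.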

[16] = biological target: Hepatocyte nuclear factor 6 (Homo sapiens) (UniProt Q9UBC0); experiment: ATG_HNF6_CIS: Attagene CIS-FACTORIAL HepG2 Assay for human Hepatocyte Nuclear Factor 6 (HNF6) (AID 2282952); conditions: HepG2 Attagene cis-factorial HNF6 reporter transcription; actives raise or lower the signal
In short: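 HepG2 cells transiently transfected with cis-element-driven multiple reporter transcription units, dosed 24 h; reporter mRNA quantified by RT-PCR, FAM primer extension, HpaI digestion and capillary electrophoresis; bidirectional fit versus DMSO baseline.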

[17] = biological target: Heat shock factor protein 1 (Homo sapiens) (UniProt Q00613); experiment: ATG_HSE_CIS: Attagene CIS-FACTORIAL HepG2 Assay for human Heat Shock Transcription Factor 1 (HSE) (AID 2282953); conditions: HepG2 HSE cis-reporter, Attagene RNA transcription; actives raise or lower the signal
In short: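 Cells were transfected with cis-element-driven reporter constructs, dosed for 24 h, then total RNA was reverse-transcribed and reporter cDNA amplified, FAM-labelled and digested with HpaI. Fragments were resolved by capillary electrophoresis; gain or loss was fitted against DMSO.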

[18] = ATG_MRE_CIS: Attagene CIS-FACTORIAL HepG2 Assay for human Metal Responsive Element (MRE) (AID 2282954); conditions: HepG2 MRE cis-reporter transcription, Attagene multiplex; actives raise or lower the signal
In short: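 Transient MRTU transfection of HepG2 (FuGene 6); 24 h dosing; total RNA → oligo(dT) RT, PCR, 6-FAM primer extension, HpaI cut, CE. Bidirectional fit vs DMSO.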

[19] = ATG_M_19_CIS: Attagene CIS-FACTORIAL HepG2 Assay for M19 Transcription Factor (Internal Marker) (AID 2282939); conditions: HepG2 Attagene CIS-FACTORIAL M19 internal marker reporter; actives raise or lower the signal
In short: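 Background-control endpoint from a multiplexed HepG2 reporter panel. Cells carrying cis-regulated reporter constructs are treated 24 h, then reporter transcripts are amplified, fluorescently labelled and sized by capillary electrophoresis. DMSO defines baseline.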

Measured: AC50

Chain of Hepatocyte nuclear factor 6 (Homo sapiens) (Q9UBC0 whole entry, looked up): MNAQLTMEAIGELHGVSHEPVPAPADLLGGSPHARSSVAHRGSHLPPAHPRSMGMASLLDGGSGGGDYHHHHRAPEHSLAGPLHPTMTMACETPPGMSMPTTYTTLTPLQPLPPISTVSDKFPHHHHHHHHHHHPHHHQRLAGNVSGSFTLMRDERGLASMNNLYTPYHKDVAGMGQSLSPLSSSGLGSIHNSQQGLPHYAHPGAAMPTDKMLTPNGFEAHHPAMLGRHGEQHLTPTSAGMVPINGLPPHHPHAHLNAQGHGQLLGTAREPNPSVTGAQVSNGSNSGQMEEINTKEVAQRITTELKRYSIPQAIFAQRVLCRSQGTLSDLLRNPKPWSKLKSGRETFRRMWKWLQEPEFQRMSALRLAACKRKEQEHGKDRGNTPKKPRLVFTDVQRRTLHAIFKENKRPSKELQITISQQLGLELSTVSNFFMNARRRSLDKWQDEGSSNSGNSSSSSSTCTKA
Chain of Hypoxia-inducible factor 1-alpha (Homo sapiens) (Q16665 whole entry, looked up): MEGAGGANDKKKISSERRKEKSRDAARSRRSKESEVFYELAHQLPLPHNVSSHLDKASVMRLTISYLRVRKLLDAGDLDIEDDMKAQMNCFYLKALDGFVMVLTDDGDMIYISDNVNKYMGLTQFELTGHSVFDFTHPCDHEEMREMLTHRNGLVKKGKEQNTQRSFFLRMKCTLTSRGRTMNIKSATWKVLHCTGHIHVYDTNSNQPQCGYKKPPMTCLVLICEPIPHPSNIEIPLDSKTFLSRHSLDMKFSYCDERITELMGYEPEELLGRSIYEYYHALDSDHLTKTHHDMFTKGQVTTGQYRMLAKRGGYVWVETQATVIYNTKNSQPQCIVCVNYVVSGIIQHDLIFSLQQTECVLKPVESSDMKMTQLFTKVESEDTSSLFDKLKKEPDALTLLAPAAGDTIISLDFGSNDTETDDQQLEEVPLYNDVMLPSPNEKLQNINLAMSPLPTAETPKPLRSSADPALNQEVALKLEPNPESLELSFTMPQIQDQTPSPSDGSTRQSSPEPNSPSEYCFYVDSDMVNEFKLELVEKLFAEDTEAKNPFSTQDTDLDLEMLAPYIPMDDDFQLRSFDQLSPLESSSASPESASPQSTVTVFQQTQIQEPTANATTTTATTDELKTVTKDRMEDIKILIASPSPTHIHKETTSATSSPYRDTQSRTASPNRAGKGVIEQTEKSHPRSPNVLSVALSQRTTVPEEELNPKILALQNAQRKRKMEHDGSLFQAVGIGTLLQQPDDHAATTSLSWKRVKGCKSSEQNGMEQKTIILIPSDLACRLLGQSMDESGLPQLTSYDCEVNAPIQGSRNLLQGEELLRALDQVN
Chain of Hepatocyte nuclear factor 3-beta (Homo sapiens) (Q9Y261 whole entry, looked up): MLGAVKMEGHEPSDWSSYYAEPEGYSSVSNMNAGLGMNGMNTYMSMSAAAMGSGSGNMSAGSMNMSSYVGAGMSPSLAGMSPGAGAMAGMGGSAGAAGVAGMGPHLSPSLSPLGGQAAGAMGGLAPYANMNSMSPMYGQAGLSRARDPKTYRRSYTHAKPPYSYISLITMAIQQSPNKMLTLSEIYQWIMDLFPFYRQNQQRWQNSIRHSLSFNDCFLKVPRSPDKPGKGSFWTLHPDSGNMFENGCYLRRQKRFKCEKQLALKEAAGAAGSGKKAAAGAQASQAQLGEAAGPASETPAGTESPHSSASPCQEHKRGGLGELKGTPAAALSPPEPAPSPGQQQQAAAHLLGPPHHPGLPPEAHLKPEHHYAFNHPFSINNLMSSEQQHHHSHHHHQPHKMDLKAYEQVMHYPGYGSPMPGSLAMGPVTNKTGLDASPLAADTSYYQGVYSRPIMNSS
Chain of Bile acid receptor (Homo sapiens) (Q96RI1 whole entry, looked up, the tested form may be a part): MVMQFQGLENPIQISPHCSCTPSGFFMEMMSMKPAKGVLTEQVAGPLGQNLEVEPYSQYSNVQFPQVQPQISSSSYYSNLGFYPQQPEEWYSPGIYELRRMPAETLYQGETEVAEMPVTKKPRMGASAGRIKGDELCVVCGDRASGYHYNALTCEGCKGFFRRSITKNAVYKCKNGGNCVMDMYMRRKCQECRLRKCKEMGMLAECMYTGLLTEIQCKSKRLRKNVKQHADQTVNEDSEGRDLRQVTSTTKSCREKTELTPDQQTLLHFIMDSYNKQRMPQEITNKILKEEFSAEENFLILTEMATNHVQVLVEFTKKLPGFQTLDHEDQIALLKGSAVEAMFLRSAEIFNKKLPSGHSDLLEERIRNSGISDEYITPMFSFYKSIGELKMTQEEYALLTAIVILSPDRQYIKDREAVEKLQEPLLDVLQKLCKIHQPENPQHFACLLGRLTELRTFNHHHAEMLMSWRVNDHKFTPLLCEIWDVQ
Chain of Transcription factor E2F1 (Homo sapiens) (Q01094 whole entry, looked up): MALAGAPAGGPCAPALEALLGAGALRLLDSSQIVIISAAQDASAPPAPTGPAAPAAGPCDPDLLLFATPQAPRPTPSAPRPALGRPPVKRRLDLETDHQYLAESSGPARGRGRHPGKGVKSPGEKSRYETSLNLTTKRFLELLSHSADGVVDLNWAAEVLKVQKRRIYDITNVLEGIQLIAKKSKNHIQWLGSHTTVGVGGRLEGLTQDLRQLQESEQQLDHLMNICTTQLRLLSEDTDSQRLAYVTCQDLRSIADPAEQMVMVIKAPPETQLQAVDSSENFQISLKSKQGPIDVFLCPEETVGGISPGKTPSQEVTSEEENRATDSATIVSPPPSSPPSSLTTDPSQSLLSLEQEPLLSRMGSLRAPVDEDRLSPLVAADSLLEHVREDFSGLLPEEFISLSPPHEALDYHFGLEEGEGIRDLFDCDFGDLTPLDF
Chain of Heat shock factor protein 1 (Homo sapiens) (Q00613 whole entry, looked up, the tested form may be a part): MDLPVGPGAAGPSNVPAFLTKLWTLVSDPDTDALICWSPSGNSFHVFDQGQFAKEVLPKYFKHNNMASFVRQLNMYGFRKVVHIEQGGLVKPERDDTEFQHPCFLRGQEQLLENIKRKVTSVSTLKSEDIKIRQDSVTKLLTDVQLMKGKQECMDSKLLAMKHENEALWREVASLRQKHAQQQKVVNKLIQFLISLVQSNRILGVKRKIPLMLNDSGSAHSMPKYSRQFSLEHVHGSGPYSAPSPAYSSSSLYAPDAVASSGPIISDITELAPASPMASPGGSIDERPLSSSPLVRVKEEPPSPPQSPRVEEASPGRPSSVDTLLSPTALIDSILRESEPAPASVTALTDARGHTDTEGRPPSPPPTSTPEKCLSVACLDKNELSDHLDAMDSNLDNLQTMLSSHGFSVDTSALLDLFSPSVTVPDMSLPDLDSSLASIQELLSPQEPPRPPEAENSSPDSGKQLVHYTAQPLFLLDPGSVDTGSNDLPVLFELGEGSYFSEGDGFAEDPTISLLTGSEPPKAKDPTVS

Cc1nc(N(C)C)nc(OC(=O)N(C)C)c1C
not listed: [19]
inactive: all other assays above

Nc1c(Cl)c(Cl)nc(C(=O)O)c1Cl
not listed: [8] | [10]
inactive: all other assays above

CCCCC(O)(Cn1cncn1)c1ccc(Cl)cc1Cl (stereo not drawn)
active: [2] 50 µM | [3] 50 µM | [4] 12.6 µM | [10] 91.3 µM | [16] 88.4 µM | [17] 76.2 µM | [18] 61.5 µM
not listed: [8]
inactive: all other assays above

O=C1C2CC=CCC2C(=O)N1SC(Cl)(Cl)Cl (stereo not drawn)
not listed: [10] | [11]
inactive: all other assays above

COc1cc(OC)nc(NC(=O)NS(=O)(=O)c2ncccc2OCC(F)(F)F)n1
not listed: [8]
inactive: all other assays above
